Source: PubChem BioAssay (NCATS)
Results filed as inconclusive are left out. Activity calls are given as the source filed them. The call rests on the fitted dose curve; in most records, active means well fitted activation curve with a large enough effect; inconclusive means small, poorly fitted or top-dose-only effect; inactive means flat fitted curve, though single readings scatter.

Experiment: Cellular Toxicity (caspase-3) Hek293 (AID 664);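 further: cells exposed to compound for 16 h at 37 °C before readout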
Conditions: HEK293 caspase-3 activation, DMSO = 0%, 100 µM tamoxifen = 100%; series mostly up to 92.2 µM
Source text: NIH Chemical Genomics Center [NCGC]
NIH Molecular Libraries Screening Centers Network [MLSCN]
National Institutes of Environmental Health Sciences [NIEHS]
National Toxicology Program [NTP]
We have developed a 1536-well cell-based assay for quantitative high throughput screening (qHTS) against a number of cell lines to determine in vitro caspase 3/7 of small molecules. This particular assay uses the Hek 293 cell line which is derived from human embryonic kidney cells.
NCGC Assay Protocol Summary:
The Caspase-Glo 3/7 assay (Promega) is a homogeneous method to measure caspase-3 and caspase-7 activities in cultured cells. The quantitation of caspase 3/7 activity is based on the cleavage of a peptide-aminoluciferin substrate. After caspase cleaves the substrate the free aminoluciferin is liberated and serves as the substrate of luciferase, which generates the light. The luminescent signal is proportional to amount of caspase 3/7 activity present.
Using the Caspase-Glo 3/7 assay, the amount of caspase 3/7 activity was measured in the Hek 293 cell line with complete culture medium following compound treatment for 16 hours. The assay was performed in opaque white 1536-well plates. In the screen, tamoxifen and doxorubicin were used as positive controls. Library compounds were measured for their ability to cause the activation of caspase 3/7 in the cell line, as reflected by an increase in luminescence signal, in a concentration-dependent manner. Data were normalized to the controls for basal activity (DMSO only) and 100% stimulation (100 uM tamoxifen). AC50 values were determined from concentration-response data modeled with the standard Hill equation.
qHTS protocol for caspase 3/7 assay in Hek 293 cells
[Step] [Parameter] [Value] [Description]
2. Time; 5 hr; 37 °C incubation
4. Controls; 23 nL; Tamoxifen 0.23 uM to 100 uM & Doxorubicin 7.0 pM to 100 uM
5. Time; 16 hr; 37 °C incubation
6. Reagent; 5 uL; Caspase-Glo 3/7 reagent
7. Time; 20 min; Room Temperature
8. Detection; Luminescence; Viewlux plate reader
Keywords: caspase 3/7, apoptosis, Hek 293 cell line, luminescence, NTPHTS, NTPHTS_NCGC, NIEHS, EPA, DSSTox, MLSMR, MLSCN, NIH Roadmap, qHTS, NCGC

SMILES | outcome
CCOc1cc(C=O)ccc1O | inactive
CC(C)COC(=O)c1ccccc1C(=O)OCC(C)C | inactive
Cc1ccccc1O | inactive
c1ccc(Nc2ccc3ccccc3c2)cc1 | inactive
CCOC(=O)c1ccccc1N | inactive
Oc1ccccc1Cl | inactive
COC(=O)c1ccccc1C(=O)OC | inactive
c1ccc2c(c1)-c1cccc3cccc-2c13 | inactive
Oc1c(Cl)c(Cl)c(Cl)c(Cl)c1Cl | inactive
O=Cc1ccccc1 | inactive
COC1=CC(=O)OC(CCc2ccc3c(c2)OCO3)C1 (stereo not drawn) | inactive
CC(=O)/C=C/c1ccccc1 | inactive
CC(C)(c1ccc(OCC2CO2)cc1)c1ccc(OCC2CO2)cc1 (stereo not drawn) | inactive
